# The list shows a part of the results. Activity calls are given as the source filed them. No stated cut-off is given here; in the data, active means activation above about 17%; inactive means the rest.
# Target: 5-hydroxytryptamine receptor 5A (Homo sapiens) (UniProt P47898)
# Experiment: HTR5A agonists, retest of hits, confirmation, cell-based, luminescence (AID 504915);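 further: 0% = cells with vehicle only and 100% = full reference agonist response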
# Settings: HTR5A agonist cell assay, at 9.3 µM, hits give high values
# Chain of 5-hydroxytryptamine receptor 5A (Homo sapiens) (P47898 whole entry, looked up): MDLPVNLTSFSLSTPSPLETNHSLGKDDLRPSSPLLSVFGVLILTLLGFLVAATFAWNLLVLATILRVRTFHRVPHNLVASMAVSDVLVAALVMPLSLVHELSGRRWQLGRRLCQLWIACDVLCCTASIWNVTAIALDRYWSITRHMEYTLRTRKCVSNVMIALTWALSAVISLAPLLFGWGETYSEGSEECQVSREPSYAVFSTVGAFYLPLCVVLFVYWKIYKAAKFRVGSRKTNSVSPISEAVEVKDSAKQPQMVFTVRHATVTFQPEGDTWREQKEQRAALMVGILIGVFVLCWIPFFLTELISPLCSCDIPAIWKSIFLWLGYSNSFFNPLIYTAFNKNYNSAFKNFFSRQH
smiles,measurement,value
CCCCCCCCCCCCn1ccc(=N)cc1,activation,0.13% (inactive)

# Source: PubChem BioAssay AID504915 (The Scripps Research Institute Molecular Screening Center, 2011)
